PubChem BioAssay (NCI)
Compounds without any hit were thinned out: in the full panel of roughly 83,000, 20% have a hit.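 Activity criterion: percent growth below 10, measured after cells in 96-well plates were exposed to a single compound concentration for 48 hours.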 Calls of active or inactive are those of the source.

These compounds were tested on MDA-MB-468 breast (assay: NCI-60 one-dose screen, 48 h (100 = growth as untreated, 0 = no growth, -100 = all killed)). Conditions: 10 µM unless noted.

| SMILES | growth |
| --- | --- |
| CCOC(=O)CNN | 95.7% (inactive) |
| COC1CC(O)C2=C(CC3C(/C(C)=C\CC=C(C)C)CCC3(C)O2)C1=O (configuration not stated) | 109% (inactive) |
| CN1C(=O)NC(c2ccc(Cl)cc2)(c2ccc(Cl)cc2)C1=O | 104% (inactive) |
| COc1cc2nc3cc([N+](=O)[O-])ccc3c(NCCNCC(C)(C)O)c2cc1OC | -37.5% (active) |
| Cc1cc2c(-c3nc4ccccn4c3N)c(O)c(O)cc2c(O)c1-c1c(C)cc2c(-c3nc4ccccn4c3N)c(O)c(O)cc2c1O | -2.1% (active) |
| NC[C@@H]1CCN(c2cc3c(cc2F)c(=O)n(N)c(=O)n3Cc2ccc(-c3ccccc3)cc2)C1 | 72.6% (inactive) |
| CCN1CCN(c2nc(NCCCNc3ccnc4cc(Cl)ccc34)c3ccccc3n2)CC1 | 29.1% (inactive) |
| O=C(Nc1ccc(Cl)cc1F)c1cc(Cl)ccc1O | -20.2% (active) |
| CN1CCN(c2ccc(Nc3nc(NCCCNS(=O)(=O)c4cccc5ccccc45)c4sccc4n3)cc2)CC1 | -70.5% (active) |
| CC(=O)O[C@H]1CC[C@@]2(C)[C@@H](CC[C@@H]3[C@@H]2CC(=O)[C@@]2(C)[C@H]3C[C@@H](C3CCCC3=O)[C@@H]2C(C)=O)C1 (some centres not stated) | 114% (inactive) |
| O=C1/C(=C/c2ccc(O)cc2)Oc2ccc(Cl)cc21 | 131% (inactive) |
| CCc1ccc(NC(=O)N[C@@H](Cc2cc(F)cc(F)c2)C(=O)N[C@@H]2C(=O)N3C[C@H](O)C[C@H]3C(=O)N3CCOC[C@H]3C(=O)N[C@@H](C)C(=O)N3C[C@H](C)C[C@H]3C(=O)O[C@H]2C)cc1 | 14.8% (inactive) |
